Assay results published in PubChem BioAssay (NCATS).
Records with an inconclusive call do not appear. The source made the active and inactive calls. The call rests on the fitted dose curve; in most records, active means well fitted curve in the direction sought with a large enough effect; inconclusive means small, poorly fitted or top-dose-only effect, or another doubt; inactive means no such curve, though single readings can be large; an effect the other way counts as inactive or inconclusive.

Columns and labels:
[1] = qHTS of pediatric cancer cell lines to identify multiple opportunities for drug repurposing: Primary screen for U-2 OS cells (AID 1347096); further: nearly all actives have a fitted effect of over 50% in size
Procedure, shortened: (§1)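 Cells (500-1,000/well) in growth media were settled 5 h at 37 degrees C, then given compounds for 48 h. Viability was read as CellTiter-Glo luminescence. Primary runs used MIPE at 11 points (0.78 nM-46 µM) and NPC at 8 points (0.59 nM-46 µM); follow-ups used 11 points.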

[2] = qHTS of pediatric cancer cell lines to identify multiple opportunities for drug repurposing: Primary screen for NB1643 cells (AID 1347099); further: nearly all actives have a fitted effect of over 50% in size; further: potency means the concentration at half of the fitted maximal effect
Procedure, shortened: (§2)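 Cells plated at 500-1,000/well in growth medium, compounds added after 5 h. MIPE tested at 11 points (from 0.78 nM), NPC at 8 points (from 0.59 nM). CellTiter-Glo luminescence after 48 h; concentration-response curves from primary screen.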

[3] = qHTS of pediatric cancer cell lines to identify multiple opportunities for drug repurposing: Primary screen for Rh18 cells (AID 1347102); further: nearly all actives have a fitted effect of over 65% in size; further: potency means the concentration at half of the fitted maximal effect
Procedure, shortened: as §1

[4] = qHTS of pediatric cancer cell lines to identify multiple opportunities for drug repurposing: Primary screen for RD cells (AID 1347104); further: nearly all actives have a fitted effect of over 55% in size; further: potency means the concentration at half of the fitted maximal effect
Procedure, shortened: as §2

[5] = qHTS of pediatric cancer cell lines to identify multiple opportunities for drug repurposing: Primary screen for control Hh wild type fibroblast cells (AID 1347106); further: nearly all actives have a fitted effect of over 55% in size; further: potency means the concentration at half of the fitted maximal effect
Procedure, shortened: as §1

[6] = qHTS of pediatric cancer cell lines to identify multiple opportunities for drug repurposing: Primary screen for Rh30 cells (AID 1347107); further: nearly all actives have a fitted effect of over 75% in size; further: potency means the concentration at half of the fitted maximal effect
Procedure, shortened: as §1

[7] = qHTS of pediatric cancer cell lines to identify multiple opportunities for drug repurposing: Primary screen for Rh41 cells (AID 1347108); further: nearly all actives have a fitted effect of over 70% in size; further: potency means the concentration at half of the fitted maximal effect
Procedure, shortened: as §2

[8] = qHTS of pediatric cancer cell lines to identify multiple opportunities for drug repurposing: Primary screen for SK-N-SH cells (AID 1347098); further: nearly all actives have a fitted effect of over 65% in size; further: potency means the concentration at half of the fitted maximal effect
Procedure, shortened: (§3)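 Cells (500-1,000/well) rested 5 h, then received compounds for 48 h; metabolically active cells were measured by CellTiter-Glo luminescence. Final concentrations spanned up to 46 µM (MIPE, 11-point) or 0.59 nM-46 µM (NPC, 8-point) in primary screens, 11-point in follow-ups.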

[9] = qHTS of pediatric cancer cell lines to identify multiple opportunities for drug repurposing: Primary screen for LAN-5 cells (AID 1347100); further: potency means the concentration at half of the fitted maximal effect
Procedure, shortened: as §1

[10] = qHTS of pediatric cancer cell lines to identify multiple opportunities for drug repurposing: Primary screen for BT-12 cells (AID 1347101); further: nearly all actives have a fitted effect of over 25% in size; further: potency means the concentration at half of the fitted maximal effect
Procedure, shortened: as §3

[11] = qHTS of pediatric cancer cell lines to identify multiple opportunities for drug repurposing: Primary screen for OHS-50 cells (AID 1347103); further: nearly all actives have a fitted effect of over 40% in size; further: potency means the concentration at half of the fitted maximal effect
Procedure, shortened: as §3

[12] = qHTS of pediatric cancer cell lines to identify multiple opportunities for drug repurposing: Primary screen for MG 63 (6-TG R) cells (AID 1347105); further: nearly all actives have a fitted effect of over 50% in size; further: potency means the concentration at half of the fitted maximal effect
Procedure, shortened: as §2

[13] = qHTS of pediatric cancer cell lines to identify multiple opportunities for drug repurposing: Primary screen for Saos-2 cells (AID 1347097); further: potency means the concentration at half of the fitted maximal effect; nearly all actives have a fitted effect of over 40% in size
Procedure, shortened: as §2

[14] = qHTS of pediatric cancer cell lines to identify multiple opportunities for drug repurposing: Confirmatory screen for NB1643 cells (AID 1347109); further: potency means the concentration at half of the fitted maximal effect; nearly all actives have a fitted effect of over 45% in size
Procedure, shortened: as §1

[15] = qHTS of pediatric cancer cell lines to identify multiple opportunities for drug repurposing: Confirmatory screen for A673 cells (AID 1347110);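 further: potency means the concentration at half of the fitted maximal effect; cells exposed to compound for 48 h before the viability read; nearly all actives have a fitted effect of over 65% in size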
Procedure, shortened: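 A673 cells at 500-1,000 cells/well were dosed 5 h after plating, in dilution series up to 46 uM final; primary runs used 8 or 11 points and confirmatory runs used 11 points. Viability was read by CellTiter-Glo luminescence after 48 h, against DMSO and 2.3 uM bortezomib controls.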

[16] = qHTS of pediatric cancer cell lines to identify multiple opportunities for drug repurposing: Confirmatory screen for DAOY cells (AID 1347114); further: potency means the concentration at half of the fitted maximal effect; nearly all actives have a fitted effect of over 65% in size
Procedure, shortened: (§4)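 Viability measured as metabolically active cells via CellTiter-Glo luminescence following 48 hours of compound exposure, 11-point dilutions in confirmatory testing. 500-1,000 cells/well plated 5 hours before dosing; controls were DMSO and 2.3 µM bortezomib.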

[17] = qHTS of pediatric cancer cell lines to identify multiple opportunities for drug repurposing: Confirmatory screen for BT-37 cells (AID 1347117); further: potency means the concentration at half of the fitted maximal effect; nearly all actives have a fitted effect of over 55% in size
Procedure, shortened: as §1

[18] = qHTS of pediatric cancer cell lines to identify multiple opportunities for drug repurposing: Confirmatory screen for TC32 cells (AID 1347118)
Procedure, shortened: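 Luminescent ATP read-out (CellTiter-Glo) of metabolically active TC32 cells after 48 h exposure. Concentration-response curves came from 11-point (MIPE, 0.78 nM–46 µM) or 8-point (NPC, 0.59 nM–46 µM) primary titrations; follow-up used 11 points.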

[19] = qHTS of pediatric cancer cell lines to identify multiple opportunities for drug repurposing: Confirmatory screen for BT-12 cells (AID 1347112); further: potency means the concentration at half of the fitted maximal effect; nearly all actives have a fitted effect of over 55% in size
Procedure, shortened: as §1

[20] = qHTS of pediatric cancer cell lines to identify multiple opportunities for drug repurposing: Confirmatory screen for SJ-GBM2 cells (AID 1347116); further: potency means the concentration at half of the fitted maximal effect; nearly all actives have a fitted effect of over 60% in size
Procedure, shortened: as §4

Measured: Potency

CC1(C)CC/C(=C/c2ccc(Cl)cc2)C1(O)Cn1cncn1 (stereo not drawn)
inactive: [1] | [2] | [3] | [4] | [5] | [6] | [7]

O=c1cccc2n1CC1CNC[C@H]2C1
active: [8] 24.1 µM | [2] 5.9 µM | [9] 2.96 µM | [3] 3.32 µM | [4] 18.7 µM | [7] 11.8 µM

CO/C=C(/C(=O)OC)c1ccccc1Oc1cc(Oc2ccccc2C#N)ncn1
active: [9] 21.7 µM | [10] 8.93 µM | [11] 14.2 µM
inactive: [5]

CC(C)Oc1cccc(NC(=O)c2ccccc2C(F)(F)F)c1
active: [11] 25.2 µM
inactive: [1] | [2] | [12] | [5] | [6] | [7]

Nc1ccc(Cl)cc1N
inactive: [1] | [2] | [3] | [11] | [4] | [12] | [5] | [6] | [7]
active: [9] 24.3 µM

CCO/N=C(\CC)C1=C(O)CC(c2c(C)cc(C)cc2C)CC1=O (stereo not drawn)
inactive: [1] | [9] | [4] | [12] | [5] | [6] | [7]

CC(C)(C)c1cc(C=C(C#N)C#N)cc(Br)c1O
inactive: [1] | [3] | [5] | [6] | [7]
active: [2] 4.69 µM | [11] 30.6 µM

CCOC(=O)c1c(C(C#N)=CN)c2ccc(Cl)c(Cl)c2n1C
inactive: [1] | [9] | [10] | [3] | [11] | [4] | [5]

O=[N+]([O-])c1c2ccccc2cc2ccccc12
inactive: [1] | [9] | [3] | [12] | [5] | [6]

O=C(Nc1ccncc1)C(=O)c1cn(Cc2ccc(Cl)cc2)c2ccccc12
active: [13] 0.0372 µM | [11] 0.0863 µM | [4] 0.0469 µM | [7] 0.0743 µM | [14] 0.465 µM | [15] 0.414 µM | [16] 0.293 µM | [17] 0.827 µM | [18] 0.233 µM
inactive: [3] | [5]

CC1=C(O)C(=O)C=C2C1=CC=C1[C@@]2(C)CC[C@@]2(C)[C@@H]3C[C@](C)(C(=O)O)CC[C@]3(C)CC[C@]12C
active: [13] 2.35 µM | [8] 3.04 µM | [2] 1.66 µM | [9] 1.87 µM | [3] 1.87 µM | [11] 2.43 µM | [4] 1.32 µM | [12] 0.935 µM | [6] 4.69 µM | [7] 1.48 µM | [14] 2.08 µM | [15] 1.31 µM | [19] 3.29 µM | [16] 1.65 µM | [20] 2.61 µM | [17] 4.65 µM | [18] 1.31 µM

N=c1c2c(-c3ccccc3)c(-c3ccccc3)n(Cc3ccccc3)c2ncn1C1CCC(O)CC1 (stereo not drawn)
inactive: [5]
active: [13] 23.5 µM | [2] 4.69 µM | [9] 1.05 µM | [10] 6.85 µM

O=C(Oc1ccc([N+](=O)[O-])cc1)N1CCN(Cc2cccc(Oc3ccccc3)c2)CC1
active: [4] 18.7 µM | [12] 14.8 µM | [5] 3.32 µM
inactive: [1] | [9] | [3] | [11] | [6] | [7]

S=C(SSC(=S)N1CCCCC1)N1CCCCC1
active: [13] 0.0376 µM | [2] 0.0944 µM | [9] 0.168 µM | [10] 0.0389 µM | [3] 0.0299 µM | [4] 0.0299 µM | [5] 1.06 µM | [15] 10.4 µM | [18] 2.61 µM
inactive: [6]

CO[C@H]1CCC(O[C@H]2C[C@H]([C@]3(C)CC[C@]4(C[C@H](O)[C@@H](C)[C@@H]([C@@H](C)C=C(C)C(=O)[C@H](C)C[C@H](C)C(=O)O)O4)O3)O[C@]3(O[C@@H]([C@H]4O[C@@](O)(CO)[C@H](C)C[C@H]4C)C[C@H]3C)[C@H]2C)O[C@H]1C (stereo partly drawn)
active: [13] 2.64 µM | [8] 30.4 µM | [2] 1.05 µM | [9] 0.372 µM | [10] 0.273 µM | [3] 2.96 µM | [11] 0.217 µM | [4] 1.87 µM | [12] 7.43 µM | [6] 3.72 µM | [7] 1.87 µM | [14] 2.93 µM | [15] 1.85 µM | [19] 2.93 µM | [16] 20.8 µM

CCNC(=O)C[C@@H]1N=C(c2ccc(Cl)cc2)c2cc(OC)ccc2-n2c(C)nnc21
active: [13] 4.69 µM | [2] 1.05 µM | [9] 2.35 µM | [11] 1.53 µM | [12] 0.469 µM | [7] 5.9 µM
inactive: [5]

COC[C@H]1OC(=O)c2coc3c2[C@@]1(C)C1=C(C3=O)[C@@H]2CC[C@H](O)[C@@]2(C)C[C@@H]1OC(C)=O
inactive: [5]
active: [13] 2.09 µM | [8] 27.1 µM | [9] 2.64 µM | [3] 4.69 µM | [11] 0.306 µM | [4] 14.8 µM | [12] 1.87 µM | [7] 11.8 µM

Cc1c(C(=O)c2cccc3ccccc23)c2cccc3c2n1[C@H](CN1CCOCC1)CO3
inactive: [1]
active: [2] 11.8 µM | [10] 27.3 µM | [3] 20.9 µM | [11] 13.7 µM | [4] 29.6 µM | [12] 23.5 µM | [7] 20.9 µM

COc1nn(CSP(=S)(OC)OC)c(=O)s1
inactive: [1] | [5]

CC[C@H]1C=CC=CC[C@@H](C)[C@H](O)[C@@](C)(O)C(=O)[C@@H](C)[C@H](O)[C@@H](C)C(=O)[C@@H](C)[C@H](O)[C@@H](C)C=CC(=O)O[C@@H]2[C@@H](C)[C@H](CC1)O[C@]1(CC[C@H](C)[C@H](C[C@@H](C)O)O1)[C@H]2C
active: [9] 18.7 µM | [10] 0.0061 µM | [3] 26.4 µM | [11] 0.0049 µM | [16] 0.0037 µM | [20] 20.8 µM | [17] 0.0585 µM | [18] 1.85 µM
inactive: [8] | [5]

c1ccc(CCCN2CCN(CCOC(c3ccccc3)c3ccccc3)CC2)cc1
active: [2] 26.4 µM | [9] 29.6 µM | [11] 21.7 µM | [4] 29.6 µM
inactive: [1] | [5]

Cc1c(C(=O)Nc2cccc(C(F)(F)F)c2)cc(-c2ccccc2)n1CCCN1CCOCC1
inactive: [5]
active: [13] 18.7 µM | [8] 24.1 µM | [2] 23.5 µM | [9] 18.7 µM | [11] 24.3 µM | [4] 18.7 µM | [14] 42.7 µM | [16] 38 µM | [17] 42.7 µM

C=CCC1=C(C)C(OC(=O)C2C(C=C(C)C)C2(C)C)CC1=O (stereo not drawn)
inactive: [8] | [3] | [12] | [5]
active: [11] 28.2 µM

O=S(=O)(c1ccc(Cl)cc1)c1ccc(Cl)cc1
inactive: [1] | [9] | [3] | [12] | [5] | [7]

CCCN(CCC)c1c([N+](=O)[O-])cc(S(N)(=O)=O)cc1[N+](=O)[O-]
active: [13] 30.6 µM | [8] 49.8 µM | [2] 48.6 µM | [11] 28.2 µM | [4] 38.6 µM | [12] 48.6 µM | [7] 38.6 µM
inactive: [5]

C[C@](O)(COc1ccc(C#N)cc1)C(=O)Nc1ccc(C#N)c(C(F)(F)F)c1
inactive: [1] | [3] | [12] | [5] | [6] | [7]
active: [2] 23.5 µM | [11] 27.3 µM

CC(O)=C(C#N)C(=O)Nc1cc(Br)ccc1Br
inactive: [1] | [10] | [3] | [11] | [4] | [12] | [5] | [6]
active: [2] 1.32 µM

COc1ccc(C(c2ccc(OC)cc2)C(Cl)(Cl)Cl)cc1
active: [13] 30.3 µM | [8] 49.8 µM | [2] 42.8 µM
inactive: [5]

CCCCCCCCCCCCCCCC[N+](C)(C)C
active: [8] 17.2 µM | [9] 23.7 µM | [10] 7.77 µM | [3] 5.31 µM | [11] 3.89 µM | [4] 13.3 µM | [12] 21.1 µM

O=c1[nH]c2ccccc2n1C1CCN(Cc2ccc(-c3[nH]c4cc5ncnc5cc4nc3-c3ccccc3)cc2)CC1
inactive: [8] | [5]
active: [13] 16.6 µM | [2] 20.9 µM | [9] 14.8 µM | [11] 1.72 µM
